Assay [1] is described as follows: optical density shifts of acrAB sulA E. coli – strain DRC41, OD650, 48 h, E. coli filamentation inducer project, primary screen (AID 1152).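 Further: E. coli MC1000 strain DRC41 lacking acrAB efflux pump and sulA.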 The conditions noted are these: higher = more signal, called active from +8 up or from −8 down.
A short description of assay [2]: probe aLefty1 binding on compound microarray – biochemical, small-molecule microarray, 635/667 nm fluorescence, primary screen (AID 1153).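 Further: score merges spot fluorescence with signal-to-noise ratio from the scanned slide images.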 The settings on record: higher = more signal.
A short description of assay [3]: plasmodial surface anion channel blockers, osmotic lysis – cell-based, P. falciparum Indochina, OD700, 1 h, primary screen (AID 1154). The conditions noted are these: P. falciparum Indochina infected RBC osmotic lysis, higher = more signal, called active from +8 up or from −8 down.
Assay [4] in a line: plasmodial surface anion channel blockers, osmotic lysis – cell-based, P. falciparum Indochina, OD700, 2 h, primary screen (AID 1155).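 Further: lysis reports solute entry through the parasite surface anion channel PSAC.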 The settings on record: P. falciparum Indochina infected erythrocytes, higher = more signal, called active from +8 up or from −8 down.
Assay [5] is described as follows: changes in parasitized red cell lysis, either direction – P. falciparum Indochina, OD700, 3 h, PSAC antagonist project, primary screen (AID 1156). The conditions noted are these: P. falciparum-infected erythrocytes, osmotic lysis, higher = more signal, called active from +8 up or from −8 down.
A short description of assay [6]: plasmodial surface anion channel blockers, osmotic lysis – cell-based, P. falciparum Indochina, OD700, 18 h, primary screen (AID 1157). The settings on record: P. falciparum Indochina infected erythrocytes, osmotic lysis OD700, 18 h; higher = more signal, called active from +8 up or from −8 down.
Assay [7] can be described thus: S6 kinase pathway phospho-S6 level changes – cell-based, A549, cytoblot, luminescence, serum-stimulated, primary screen (AID 1158).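 Further: serum-stimulated A549 lung adenocarcinoma cells; signal is phosphorylated S6 detected by cytoblot immunostaining with HRP secondary.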 The settings on record: 5 h, higher = more signal.
Assay [8] deals with NADPH oxidase 2 (Homo sapiens) (UniProt P04839). In words: compounds shifting NOX2 Amplex Red fluorescence – cell-based, HEK293-NOX2, PMA-stimulated, NOX inhibitor project, primary screen (AID 1159). Further: test concentration not given here. The conditions noted are these: 45 min, higher = more signal, called active from +8 up or from −8 down.
Assay [9] has as its target NADPH oxidase 4 (Homo sapiens) (UniProt Q9NPH5). In words: compounds shifting NOX4 Amplex Red fluorescence – cell-based, HEK293-NOX4, tetracycline-induced, NOX inhibitor project, primary screen (AID 1160). The conditions noted are these: HEK293-NOX4, Amplex Red H2O2 fluorescence, 45 min; higher = more signal, called active from +8 up or from −8 down.
In assay [10] the target is NADPH oxidase 5 (Homo sapiens) (UniProt Q96PH1). As to the kind of experiment: compounds shifting NOX5 Amplex Red fluorescence – cell-based, HEK293-NOX5, NOX inhibitor project, primary screen (AID 1161). The conditions noted are these: HEK293-NOX5, ionomycin, 45 min, higher = more signal.
The nature of assay [11]: compound effects on lung adenocarcinoma cell viability – A549, calcein-AM fluorescence, 48 h, basal, profiling panel (AID 1162). Further: test concentration not given here. The settings on record: higher = more signal.
The nature of assay [12]: compound effects on differentiated 3T3-L1 adipocyte viability – cell-based, 3T3-L1 adipocytes, calcein-AM fluorescence, 48 h, basal, profiling panel (AID 1163). Further: test concentration not given here. The settings on record: 3T3-L1 adipocytes viability, higher = more signal.
Assay [13] in a line: compound effects on hepatocellular carcinoma cell viability – HepG2, calcein-AM fluorescence, 48 h, basal, profiling panel (AID 1164). Further: test concentration not given here. The settings on record: higher = more signal.
Assay [14] in a line: compound effects on multiple myeloma cell viability – MM1S, calcein-AM fluorescence, 48 h, basal, profiling panel (AID 1165).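 Further: viability of MM1S multiple myeloma cells under basal unstimulated conditions; test concentration not given here.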 The settings on record: higher = more signal.
Assay [15] can be described thus: calcein-AM signal in unstimulated myeloma cells – cell-based, calcein-AM fluorescence, 48 h, PK04 Diversity Set, profiling panel (AID 1166).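 Further: cells grown under basal conditions without added stimulus; test concentration not given here.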 The settings on record: RPMI8226 myeloma viability, higher = more signal.
Assay [16] is described as follows: JC-1 mitochondrial signal, unstimulated HepG2 cells – cell-based, JC-1 fluorescence, 24 h, 100 nL compound, profiling panel (AID 1167). Further: test concentration not given here. The settings on record: HepG2 mitochondrial potential, higher = more signal.
Assay [17] can be described thus: JC-1 mitochondrial signal, unstimulated adipocytes – cell-based, JC-1 fluorescence, 3T3-L1 adipocytes, 24 h, 100 nL compound, profiling panel (AID 1168). Further: test concentration not given here. The settings on record: JC-1 mitochondrial fluorescence, higher = more signal, called active from +8 up or from −8 down.
The nature of assay [18]: JC-1 mitochondrial signal, unstimulated myeloma cells – cell-based, JC-1 fluorescence, RPMI8226, 24 h, 100 nL compound, profiling panel (AID 1169). Further: test concentration not given here. The settings on record: JC-1 mitochondrial potential fluorescence, higher = more signal.
Assay [19] is described as follows: JC-1 mitochondrial signal, unstimulated MM1S myeloma – cell-based, JC-1 fluorescence, 24 h, 100 nL compound, profiling panel (AID 1170). Further: test concentration not given here. The settings on record: MM1S mitochondrial potential, higher = more signal.
Assay [20] can be described thus: resazurin metabolic signal in A549 cells – cell-based, resazurin fluorescence, 24 h, PK04 Diversity Set, profiling panel (AID 1171). Further: test concentration not given here. The settings on record: A549 viability, higher = more signal, called active from +8 up or from −8 down.

SMILES strings stand for the structures. Activity calls are given as the source filed them.

NADPH oxidase 4 (Homo sapiens), sequence (Q9NPH5 whole entry, looked up): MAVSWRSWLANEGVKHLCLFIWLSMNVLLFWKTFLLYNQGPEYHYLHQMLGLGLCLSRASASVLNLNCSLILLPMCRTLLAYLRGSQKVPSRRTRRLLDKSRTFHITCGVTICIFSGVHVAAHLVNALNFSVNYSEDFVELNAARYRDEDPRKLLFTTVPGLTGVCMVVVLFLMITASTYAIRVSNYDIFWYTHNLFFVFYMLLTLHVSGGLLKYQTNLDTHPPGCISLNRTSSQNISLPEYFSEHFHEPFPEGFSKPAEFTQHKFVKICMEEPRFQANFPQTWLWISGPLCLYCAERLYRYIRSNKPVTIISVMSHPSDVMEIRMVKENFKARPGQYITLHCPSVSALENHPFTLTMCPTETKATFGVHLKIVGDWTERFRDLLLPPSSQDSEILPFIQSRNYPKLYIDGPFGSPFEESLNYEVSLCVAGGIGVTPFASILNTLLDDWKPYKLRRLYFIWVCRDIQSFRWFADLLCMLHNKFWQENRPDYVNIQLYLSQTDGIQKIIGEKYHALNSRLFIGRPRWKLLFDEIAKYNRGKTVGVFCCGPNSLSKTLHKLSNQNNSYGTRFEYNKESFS
NADPH oxidase 5 (Homo sapiens), sequence (Q96PH1 whole entry, looked up): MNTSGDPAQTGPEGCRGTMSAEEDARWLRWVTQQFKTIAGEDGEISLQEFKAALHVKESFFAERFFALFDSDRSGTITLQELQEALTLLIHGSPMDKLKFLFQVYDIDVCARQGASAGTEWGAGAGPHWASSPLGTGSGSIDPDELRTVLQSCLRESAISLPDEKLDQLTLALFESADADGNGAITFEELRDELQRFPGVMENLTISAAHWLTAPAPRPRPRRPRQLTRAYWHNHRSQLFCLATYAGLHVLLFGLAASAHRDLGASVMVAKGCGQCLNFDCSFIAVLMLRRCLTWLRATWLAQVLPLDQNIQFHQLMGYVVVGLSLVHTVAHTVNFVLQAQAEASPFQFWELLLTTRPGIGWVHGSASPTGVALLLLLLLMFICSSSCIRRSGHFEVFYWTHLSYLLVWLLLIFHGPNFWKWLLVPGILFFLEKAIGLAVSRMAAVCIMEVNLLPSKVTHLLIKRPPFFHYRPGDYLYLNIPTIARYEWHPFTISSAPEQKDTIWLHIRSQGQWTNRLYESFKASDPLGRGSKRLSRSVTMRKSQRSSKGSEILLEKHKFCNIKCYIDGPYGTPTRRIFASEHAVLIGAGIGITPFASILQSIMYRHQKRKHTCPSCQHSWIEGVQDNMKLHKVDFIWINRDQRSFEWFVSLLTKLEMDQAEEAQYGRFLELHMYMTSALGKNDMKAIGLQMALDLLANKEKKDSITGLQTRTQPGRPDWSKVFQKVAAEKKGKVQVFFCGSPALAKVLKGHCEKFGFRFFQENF
NADPH oxidase 2 (Homo sapiens), sequence (P04839 whole entry, looked up): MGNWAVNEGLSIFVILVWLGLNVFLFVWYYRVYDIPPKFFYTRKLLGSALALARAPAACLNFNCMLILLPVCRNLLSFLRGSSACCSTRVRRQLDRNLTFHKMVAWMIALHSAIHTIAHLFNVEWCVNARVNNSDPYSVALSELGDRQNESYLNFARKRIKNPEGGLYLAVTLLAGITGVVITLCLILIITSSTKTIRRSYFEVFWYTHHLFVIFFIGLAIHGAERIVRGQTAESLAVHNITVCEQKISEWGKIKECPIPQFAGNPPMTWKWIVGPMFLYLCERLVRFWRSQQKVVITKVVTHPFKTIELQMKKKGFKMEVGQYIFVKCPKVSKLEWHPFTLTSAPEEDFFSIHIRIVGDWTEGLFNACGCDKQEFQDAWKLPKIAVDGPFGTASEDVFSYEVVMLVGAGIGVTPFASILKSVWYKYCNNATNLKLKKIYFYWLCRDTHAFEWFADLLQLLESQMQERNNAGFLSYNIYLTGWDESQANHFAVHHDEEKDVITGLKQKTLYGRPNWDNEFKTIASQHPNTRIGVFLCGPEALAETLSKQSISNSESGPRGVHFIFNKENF

As to `CCOC(=O)C1=C[C@@H](C(C)(C)C)N(S(=O)(=O)c2ccc(C)cc2)[C@H]1c1ccc(C#N)cc1`, the z-score was -1.02 (inactive) in assay [1]; 3.01 (inactive) in assay [3]; 1.33 (inactive) in [4]; -0.217 (inactive) in assay [5]; 0.905 (inactive) in [6]; -0.561 in assay [7]. Besides, the z-score was -0.642 (inactive) in assay [8]; -0.508 (inactive) in assay [9]; 1.11 in assay [10]; -0.368 in assay [11]; -0.316 in assay [12]; -1.12 in [13]. Also, the z-score in assay [14] is -2.79; in assay [15], -2.17; in assay [16], 1.63; in assay [17] it was -0.398 (inactive); in assay [18] it was -0.372; in assay [19], -0.555. For the same compound, in assay [20], the z-score is 1.69 (inactive). In [2], this compound came in with a composite z-score of 0.337.

As to `NC(=O)NCC#Cc1ccc2c(c1)[C@]1(C(=O)N2)[C@H](c2ccc(OCCO)cc2)N2[C@H](c3ccccc3)[C@H](c3ccccc3)OC(=O)[C@H]2[C@@H]1C(=O)NC[C@H](O)c1ccccc1`, the z-score in assay [1] was 2.63 (inactive); in assay [3], 1.06 (inactive); in assay [4], -0.573 (inactive); in assay [5], -0.88 (inactive); in [6], -1.81 (inactive); in assay [7], 0.713. Further, the z-score is 2 (inactive) in assay [8]; 0.314 (inactive) in [9]; 0.742 in [10]; 0.192 in [11]; 0.326 in [12]; 0.013 in assay [13]. For the same compound, the z-score in assay [14] was 0.405; in [15], 0.847; in [16], -1.4; in assay [17], -0.0754 (inactive); in assay [18], -0.538; in [19], 0.207. Besides, the z-score in assay [20] is 0.401 (inactive). Also, the composite z-score in assay [2] turned out to be 0.0183.

Take `COC(=O)[C@@]1(Cc2ccccc2)[C@H]2c3cc(C(=O)N(C)C)n(CCSC(=N)N)c3C[C@H]2CN1C(=O)c1ccccc1`: the z-score is -0.817 (inactive) in assay [1]; 0.929 (inactive) in assay [3]; 0.542 (inactive) in [4]; 0.746 (inactive) in assay [5]; 0.494 (inactive) in [6]; -0.0307 in assay [7]. Besides, the z-score was 0.251 (inactive) in assay [8]; -0.357 (inactive) in assay [9]; -1.01 in assay [10]; -0.944 in assay [11]; 0.451 in [12]; -1.11 in [13]. For the same compound, the z-score is -0.948 in assay [14]; -1.07 in assay [15]; 0.121 in [16]; -1.1 (inactive) in assay [17]; -0.889 in assay [18]; -0.656 in assay [19]. Besides, in assay [20], the z-score is -0.541 (inactive). Also, the composite z-score in assay [2] stood at 0.138.

In the case of `C=CCC(OC(C)=O)[C@@H]1[C@@H](N(Cc2cc3ccccc3o2)C(=O)c2cccc3ccccc23)c2cc(OCCCO)ccc2N1C(=O)c1ccc2ccccc2n1` (stereo not given in full), the z-score in assay [1] was 0.595 (inactive); in assay [3] it was 1.53 (inactive); in [4], 0.26 (inactive); in assay [5], 0.266 (inactive); in [6] it was 0.506 (inactive); in assay [7] it was 0.231. Also, the z-score was 0.889 (inactive) in [8]; -0.605 (inactive) in assay [9]; -1.64 in [10]; 0.375 in assay [11]; 0.756 in assay [12]; 0.601 in [13]. In addition, the z-score is -1.14 in [14]; -2.01 in [15]; 2.42 in [16]; -0.961 (inactive) in assay [17]; -0.211 in assay [18]; -0.245 in assay [19]. Moreover, the z-score in [20] was -0.985 (inactive). This compound also displayed a composite z-score in assay [2] of -0.239.
